For assay [1], the system named is Wnt5a (protein binding on small-molecule microarray). Description: Wnt5a binders on small-molecule microarray, primary screen, biophysical, 635/667 nm fluorescence (AID 1142).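 Further: fluorescence read at 667 nm with signal to noise per printed feature.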 The settings on record: 635 nm fluorescence, higher = more signal.
Assay [2] in a line: cell viability in Huh7 cells, primary screen, cytotoxicity control for HCV replication inhibitor project, CellTiter-Glo luminescence, basal, 48 h (AID 1143).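 Further: Huh7 hepatoma cells carrying a hepatitis C replication reporter with no stimulus; test concentration not given here.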 The note with it: Huh7 HCV replicon, higher = more signal, called active from +8 up or from −8 down.
Assay [3] can be described thus: P. aeruginosa biofilm formation inhibitors, primary screen, PAO1 strain, BacTiter-Glo luminescence, LB-PBS (AID 1144). The settings on record: 12 h, higher = more signal.
Assay [4] in a line: CREB reporter modulators without forskolin, primary screen, cell-based, PC12, CRE-LacZ reporter, unstimulated (AID 1145). The note with it: no forskolin, luminescence, 4.5 h, higher = more signal, called active from +8 up or from −8 down.
Assay [5] in a line: CREB reporter modulators under forskolin, primary screen, cell-based, PC12, CRE-LacZ reporter, forskolin-stimulated (AID 1146).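 Further: PC12 cells with 6xCRE LacZ reporter stimulated by forskolin 10 µM; beta-galactosidase reporter signal reflecting CREB driven transcription.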 The note with it: luminescence, 4.5 h, higher = more signal, called active from +8 up or from −8 down.
The target in assay [6] is Streptavidin (Streptomyces avidinii) (UniProt P22629). Briefly: streptavidin binders on small-molecule microarray, primary screen, artefact control for SMM compound annotation, biophysical, 635/667 nm fluorescence (AID 1147).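 Further: signal reflects streptavidin binding to arrayed compounds as a control protein.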 The note with it: streptavidin binding, higher = more signal.
Assay [7] in a line: small-molecule binders of probe aInhba, primary screen, biochemical, small-molecule microarray, 635/667 nm fluorescence (AID 1148).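 Further: score merges 667nm spot fluorescence with signal-to-noise for antibody binding to printed compounds.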 The settings on record: higher = more signal.
In assay [8] the target is Torsin-1A (Homo sapiens) (UniProt O14656). Description: torsin A binders from cell lysate, primary screen, small-molecule microarray, wild-type, 635/667 nm (AID 1149). The settings on record: COS7 hTOR1A-WT lysate, 635 nm fluorescence, higher = more signal.
Assay [9] has the same target. Description: small-molecule binders of mutant TOR1A in lysate, primary screen, cell lysate, small-molecule microarray, COS7 lysate, 635/667 nm fluorescence (AID 1150).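 Further: score pools 667 nm emission and signal to noise measuring lysate protein binding.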 The note with it: COS7 hTOR1A mutant lysate, 635 nm fluorescence, higher = more signal.
Assay [10] relates to Sonic hedgehog protein (Shh). Briefly: small-molecule binders of Shh protein, primary screen, biochemical, small-molecule microarray, 635/667 nm fluorescence (AID 1151).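 Further: Shh protein binding to compounds spotted on small-molecule microarray slides; score combines spot fluorescence intensity with signal-to-noise across triplicate slides.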 The settings on record: small-molecule microarray binding, 635 nm fluorescence; higher = more signal.
Assay [11] in a line: E. coli DRC41 culture turbidity changes, primary screen, E. coli filamentation inducer project, strain DRC41, OD650, 48 h (AID 1152).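 Further: E. coli MC1000 strain DRC41 lacking acrAB efflux pump and sulA.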 The settings on record: E. coli DRC41 (acrAB sulA), higher = more signal, called active from +8 up or from −8 down.
Assay [12] in a line: small-molecule binders of probe aLefty1, primary screen, biochemical, small-molecule microarray, 635/667 nm fluorescence (AID 1153).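 Further: score merges spot fluorescence with signal-to-noise ratio from the scanned slide images.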 The settings on record: higher = more signal.
Assay [13] can be described thus: PSAC antagonists in infected red cells, primary screen, cell-based, P. falciparum Indochina, OD700, 1 h (AID 1154). The note with it: P. falciparum Indochina infected RBC osmotic lysis, higher = more signal, called active from +8 up or from −8 down.
Assay [14] can be described thus: PSAC antagonists in infected red cells, primary screen, cell-based, P. falciparum Indochina, OD700, 2 h (AID 1155).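 Further: lysis reports solute entry through the parasite surface anion channel PSAC; channel blockers reduce lysis of infected cells.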 The note with it: P. falciparum Indochina infected erythrocytes, osmotic lysis OD700; higher = more signal, called active from +8 up or from −8 down.
Assay [15] is described as follows: osmotic lysis modulators in infected erythrocytes, primary screen, PSAC antagonist project, cell-based, P. falciparum Indochina, OD700, 3 h (AID 1156). The settings on record: higher = more signal, called active from +8 up or from −8 down.
A short description of assay [16]: PSAC antagonists in infected red cells, primary screen, cell-based, P. falciparum Indochina, OD700, 18 h (AID 1157). The note with it: P. falciparum Indochina infected erythrocytes, osmotic lysis OD700, 18 h; higher = more signal, called active from +8 up or from −8 down.
Assay [17] can be described thus: modulators of S6 phosphorylation in cells, primary screen, cell-based, A549, cytoblot, luminescence, serum-stimulated (AID 1158).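 Further: serum-stimulated A549 lung adenocarcinoma cells; signal is phosphorylated S6 detected by cytoblot immunostaining with HRP secondary.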 The settings on record: A549 phospho-S6 cytoblot, 5 h, higher = more signal.
The target in assay [18] is NADPH oxidase 2 (Homo sapiens) (UniProt P04839). Briefly: NOX2-dependent H2O2 signal modulators, primary screen, NOX inhibitor project, cell-based, HEK293-NOX2, PMA-stimulated, Amplex Red fluorescence (AID 1159). Further: test concentration not given here. The settings on record: 45 min, higher = more signal, called active from +8 up or from −8 down.
Assay [19] addresses NADPH oxidase 4 (Homo sapiens) (UniProt Q9NPH5). Description: NOX4-dependent H2O2 signal modulators, primary screen, NOX inhibitor project, cell-based, HEK293-NOX4, tetracycline-induced, Amplex Red fluorescence (AID 1160). The note with it: 45 min, higher = more signal, called active from +8 up or from −8 down.
For assay [20], the target named is NADPH oxidase 5 (Homo sapiens) (UniProt Q96PH1). Description: NOX5-dependent H2O2 signal modulators, primary screen, NOX inhibitor project, cell-based, HEK293-NOX5, Amplex Red fluorescence (AID 1161). The note with it: HEK293-NOX5, ionomycin, 45 min, higher = more signal.

Each structure is given as a SMILES string. Calls of active or inactive are those of the source. Unless noted, how the calls were made is not given here.

Sequence of Streptavidin (Streptomyces avidinii) (P22629 whole entry, looked up): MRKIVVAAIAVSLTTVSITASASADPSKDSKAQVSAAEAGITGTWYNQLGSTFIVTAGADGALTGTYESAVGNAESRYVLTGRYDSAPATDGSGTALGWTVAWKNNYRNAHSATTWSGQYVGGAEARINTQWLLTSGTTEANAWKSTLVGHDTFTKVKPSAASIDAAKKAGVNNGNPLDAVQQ
Sequence of Torsin-1A (Homo sapiens) (O14656 whole entry, looked up): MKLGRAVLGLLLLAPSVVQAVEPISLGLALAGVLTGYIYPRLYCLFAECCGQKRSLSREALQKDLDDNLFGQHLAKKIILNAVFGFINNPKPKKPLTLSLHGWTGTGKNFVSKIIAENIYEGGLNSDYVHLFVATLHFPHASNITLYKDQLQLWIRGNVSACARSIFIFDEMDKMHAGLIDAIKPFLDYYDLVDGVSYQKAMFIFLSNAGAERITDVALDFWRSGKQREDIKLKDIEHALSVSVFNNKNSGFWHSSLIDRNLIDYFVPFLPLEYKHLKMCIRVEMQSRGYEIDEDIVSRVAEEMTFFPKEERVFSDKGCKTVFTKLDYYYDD
Sequence of NADPH oxidase 2 (Homo sapiens) (P04839 whole entry, looked up): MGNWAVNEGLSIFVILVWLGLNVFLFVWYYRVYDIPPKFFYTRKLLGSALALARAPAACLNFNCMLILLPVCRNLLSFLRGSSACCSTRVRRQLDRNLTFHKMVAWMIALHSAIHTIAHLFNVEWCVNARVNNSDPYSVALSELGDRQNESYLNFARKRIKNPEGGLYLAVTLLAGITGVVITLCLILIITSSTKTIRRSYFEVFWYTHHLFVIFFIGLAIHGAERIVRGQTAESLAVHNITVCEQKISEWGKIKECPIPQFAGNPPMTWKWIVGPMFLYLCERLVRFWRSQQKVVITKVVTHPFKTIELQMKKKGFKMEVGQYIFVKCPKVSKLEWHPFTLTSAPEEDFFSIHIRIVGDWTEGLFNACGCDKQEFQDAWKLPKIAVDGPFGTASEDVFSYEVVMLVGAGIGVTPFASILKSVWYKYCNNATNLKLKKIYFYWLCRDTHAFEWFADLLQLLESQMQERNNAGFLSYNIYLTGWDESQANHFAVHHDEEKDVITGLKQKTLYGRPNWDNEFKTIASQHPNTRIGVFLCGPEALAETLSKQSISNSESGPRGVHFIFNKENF
Sequence of NADPH oxidase 4 (Homo sapiens) (Q9NPH5 whole entry, looked up): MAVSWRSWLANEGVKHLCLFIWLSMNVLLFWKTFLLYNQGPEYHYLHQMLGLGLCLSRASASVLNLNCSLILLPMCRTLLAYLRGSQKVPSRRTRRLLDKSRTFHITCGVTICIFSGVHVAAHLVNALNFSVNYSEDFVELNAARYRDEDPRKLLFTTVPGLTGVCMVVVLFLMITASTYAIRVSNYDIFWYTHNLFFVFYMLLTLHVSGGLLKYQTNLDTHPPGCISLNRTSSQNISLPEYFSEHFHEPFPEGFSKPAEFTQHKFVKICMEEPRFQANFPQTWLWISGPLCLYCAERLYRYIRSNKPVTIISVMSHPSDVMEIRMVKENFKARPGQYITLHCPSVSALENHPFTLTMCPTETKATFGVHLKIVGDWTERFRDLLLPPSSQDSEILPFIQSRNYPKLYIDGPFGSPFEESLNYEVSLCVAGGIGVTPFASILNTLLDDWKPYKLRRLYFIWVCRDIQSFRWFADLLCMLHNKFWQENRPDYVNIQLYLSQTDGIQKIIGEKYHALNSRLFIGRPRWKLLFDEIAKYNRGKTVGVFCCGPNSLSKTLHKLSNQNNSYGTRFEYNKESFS
Sequence of NADPH oxidase 5 (Homo sapiens) (Q96PH1 whole entry, looked up): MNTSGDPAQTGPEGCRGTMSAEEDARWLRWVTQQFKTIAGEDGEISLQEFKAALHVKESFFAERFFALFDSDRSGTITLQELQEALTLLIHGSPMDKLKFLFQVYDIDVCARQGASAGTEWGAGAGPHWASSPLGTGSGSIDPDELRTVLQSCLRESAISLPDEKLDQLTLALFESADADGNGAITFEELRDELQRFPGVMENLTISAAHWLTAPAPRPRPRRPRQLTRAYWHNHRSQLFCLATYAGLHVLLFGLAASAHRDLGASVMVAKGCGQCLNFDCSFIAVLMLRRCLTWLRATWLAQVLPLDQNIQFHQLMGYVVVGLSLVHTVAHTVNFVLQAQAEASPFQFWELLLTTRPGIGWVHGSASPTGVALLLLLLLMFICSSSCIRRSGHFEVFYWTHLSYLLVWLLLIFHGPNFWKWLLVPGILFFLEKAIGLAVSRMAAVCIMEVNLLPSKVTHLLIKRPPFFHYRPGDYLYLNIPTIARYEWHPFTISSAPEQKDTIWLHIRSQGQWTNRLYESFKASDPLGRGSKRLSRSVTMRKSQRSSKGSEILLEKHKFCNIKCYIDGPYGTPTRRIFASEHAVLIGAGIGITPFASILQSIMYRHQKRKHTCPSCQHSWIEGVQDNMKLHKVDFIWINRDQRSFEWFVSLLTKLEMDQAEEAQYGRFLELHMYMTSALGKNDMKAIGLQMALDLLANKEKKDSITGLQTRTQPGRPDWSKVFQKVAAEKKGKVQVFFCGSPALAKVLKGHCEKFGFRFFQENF

With `O=C1NC(=O)C2C1C=CC(C(O)Cc1ccccc1)N2Nc1ccccn1` (stereo not given), the composite z-score in assay [1] was 0.0926; in assay [6] it was 0.125; in assay [7], -0.0039; in the assay with Torsin-1A (Homo sapiens) [8] it was 0.638; with Torsin-1A (Homo sapiens) [9], 0.933; in assay [10], 0.141. Also, the composite z-score in assay [12] came out at 0.165. Further, the z-score in [2] was -0.151 (inactive); in assay [3], -0.314 (inactive); in [4] it was 0.0603 (inactive); in [5], 0.589 (inactive); in assay [11], 0.79 (inactive); in assay [13], 0.541 (inactive). Also, the z-score in assay [14] was -0.67 (inactive); in assay [15], -0.255 (inactive); in assay [16] it was -0.422 (inactive); in assay [17], 0.91; in assay [18], -1.58 (inactive); in [19], -2.54 (inactive). The compound further gave a z-score in assay [20] of -1.8.

For `CC(C)=C1C(=O)C(c2ccccc2)=C2CN3C(=O)N(CCc4ccccc4)C(=O)[C@]3(Cc3ccc(F)cc3)[C@H]21`, the composite z-score was -0.506 in assay [1]; 0.0452 in assay [6]; 0.205 in assay [7]; -2.38 in the assay with Torsin-1A (Homo sapiens) [8]; -1.7 in the assay with Torsin-1A (Homo sapiens) [9]; -1.74 in [10]. The composite z-score in assay [12] is 0.318. Also, the z-score is -0.934 (inactive) in assay [2]; -0.00959 (inactive) in assay [3]; 0.576 (inactive) in assay [4]; 1.73 (inactive) in [5]; -2.71 (inactive) in assay [11]; 20.9 (active) in assay [13]. For the same compound, the z-score in assay [14] is 4.68 (inactive); in assay [15], 1.48 (inactive); in assay [16] it was 0.813 (inactive); in [17], -0.51; in assay [18], -0.578 (inactive); in [19], -1.03 (inactive). In addition, in [20], the z-score is -1.11.

As to `CC(=O)OC[C@H]1O[C@H](CCON=C(C)CCN2CCc3nc(-c4ccccc4)c(-c4ccccc4)cc3C2)C=C[C@@H]1OC(C)=O`, the composite z-score in [1] was -0.192; in assay [6], 0.316; in assay [7], 0.156; with Torsin-1A (Homo sapiens) [8], 0.0622; with Torsin-1A (Homo sapiens) [9], 0.407; in assay [10] it was 0.287. For the same compound, the composite z-score in assay [12] was 0.0446. For the same compound, the z-score in assay [2] was -1.04 (inactive); in [3], 0.23 (inactive); in [4], 4.88 (inactive); in assay [5] it was 0.0929 (inactive); in assay [11] it was -0.132 (inactive); in assay [13], 2.65 (inactive). The z-score in assay [14] is 0.452 (inactive); in assay [15] it was 0.676 (inactive); in assay [16] it was 0.148 (inactive); in assay [17] it was -0.166; in assay [18], -2.87 (inactive); in [19], -0.455 (inactive). Moreover, in assay [20], the z-score was -2.78.

In the case of `C[C@@H]1C=CCC(=O)OC[C@H](C)C(=O)OC[C@H]2O[C@H]1C=C[C@H]2O`, the composite z-score in assay [1] is 0.263; in [6], -0.392; in [7], -0.105; with Torsin-1A (Homo sapiens) [8] it was -0.0292; in the assay with Torsin-1A (Homo sapiens) [9], 0.188; in assay [10], 1.09. In assay [12], this compound returned a composite z-score of -0.15. In addition, the z-score is 0.196 (inactive) in [2]; -0.0585 (inactive) in assay [3]; -0.2 (inactive) in assay [4]; 0.165 (inactive) in assay [5]; 0.0366 (inactive) in assay [11]; 1.17 (inactive) in [13]. Moreover, the z-score in [14] is 0.714 (inactive); in assay [15], 0.0284 (inactive); in [16], 0.254 (inactive); in assay [17] it was 1.68; in [18], -0.648 (inactive); in assay [19], -2.12 (inactive). The compound also returned a z-score in [20] of -0.384.

`CC(C)C[C@@H]1NC(=O)[C@H]2C[C@@H](C(=O)O)[C@@H](c3ccc(O)cc3)N2C1=O`: the composite z-score in assay [1] is 0.0112; in assay [6] it was 0.0925; in assay [7], -0.0521; in the assay with Torsin-1A (Homo sapiens) [8], 0.884; with Torsin-1A (Homo sapiens) [9], 0.285; in assay [10] it was 1.67. In assay [12], this compound came in with a composite z-score of 0.0455. Further, the z-score was -0.354 (inactive) in assay [2]; -0.1 (inactive) in assay [3]; 0.281 (inactive) in [4]; -0.627 (inactive) in assay [5]; 0.498 (inactive) in assay [11]; 5.88 (inactive) in assay [13]. The z-score in [14] was 1.66 (inactive); in [15], -1.66 (inactive); in assay [16], 0.448 (inactive); in [17] it was -0.239; in [18], -1.72 (inactive); in [19], -2.25 (inactive). This compound also came in with a z-score in assay [20] of -0.356.

Turning to `Cc1ccc(F)cc1S(=O)(=O)N[C@@H]1CCN(Cc2ccc(CC(C)C)cc2)C1`, the composite z-score is -0.524 in [1]; -0.758 in assay [6]; -0.231 in assay [7]; 0.492 with Torsin-1A (Homo sapiens) [8]; -0.859 with Torsin-1A (Homo sapiens) [9]; 0.15 in assay [10]. In assay [12], this compound returned a composite z-score of -0.146. For the same compound, the z-score in assay [2] was -4.94 (inactive); in assay [3], -0.158 (inactive); in assay [4] it was -0.683 (inactive); in assay [5], 0.673 (inactive); in [11], -19.2 (active); in [13], 2.71 (inactive). For the same compound, the z-score in assay [14] is 0.63 (inactive); in assay [15] it was 0.233 (inactive); in assay [16], 0.916 (inactive); in assay [17] it was -0.647; in [18] it was -0.0569 (inactive); in [19] it was -1.44 (inactive). Further, the z-score in assay [20] is -4.02.

With `COC(=O)[C@@]1(Cc2ccc(F)cc2)[C@@H]2C(=CC(=O)[C@H]2CC(=O)C(=O)N(C)C)CN1C(=O)c1ccccc1`, the composite z-score is 0.392 in assay [1]; 1.7 in assay [6]; 0.38 in [7]; -0.441 with Torsin-1A (Homo sapiens) [8]; 0.283 with Torsin-1A (Homo sapiens) [9]; -0.367 in assay [10]. For the same compound, in [12], the composite z-score amounted to 0.589. Moreover, the z-score is -3.59 (inactive) in assay [2]; 0.504 (inactive) in [3]; -0.179 (inactive) in assay [4]; -0.196 (inactive) in assay [5]; -0.975 (inactive) in assay [11]; 3.38 (inactive) in assay [13]. Also, the z-score in assay [14] was 1.81 (inactive); in assay [15] it was -0.25 (inactive); in [16] it was 1.45 (inactive); in assay [17] it was 0.172; in [18], 0.507 (inactive); in assay [19], 1.3 (inactive). Also, the z-score in assay [20] is -0.494.

Consider `O=C(NN=C1C[C@@H](O)[C@@H](O)[C@@H]2[C@@H]3C(=O)N(c4cccc(Oc5ccccc5)c4)C(=O)[C@@H]3CC[C@H]12)OCc1ccccc1`, for which the composite z-score was -0.132 in assay [1]; 1.68 in [6]; -0.128 in [7]; 0.0142 with Torsin-1A (Homo sapiens) [8]; -0.104 in the assay with Torsin-1A (Homo sapiens) [9]; -0.689 in [10]. In assay [12], this compound yielded a composite z-score of 0.0406. The z-score in assay [2] is -1.24 (inactive); in assay [3], 1.3 (inactive); in assay [4], -0.0199 (inactive); in [5] it was 0.0693 (inactive); in assay [11], -0.155 (inactive); in assay [13], 2.26 (inactive). The z-score in assay [14] is 1.1 (inactive); in [15] it was 2.32 (inactive); in assay [16] it was 0.527 (inactive); in assay [17], -0.738; in [18], 1.25 (inactive); in [19], 0.056 (inactive). The z-score in assay [20] worked out at 0.825.

The values above are taken from PubChem BioAssay.
